Source: PubChem BioAssay (NCATS)
Where “and” joins values, the source holds several entries; their conditions need not be identical. Equal entries are not always repeated. Results filed as inconclusive are left out. Calls of active or inactive are those of the source. Unless noted, the call rests on the fitted dose curve; in most records, active means well fitted curve in the direction sought with a large enough effect; inconclusive means small, poorly fitted or top-dose-only effect, or another doubt; inactive means no such curve, though single readings can be large; an effect the other way counts as inactive or inconclusive.

Assays:
[1] = Cell Viability - SH-SY5Y (AID 544); conditions: SH-SY5Y neuroblastoma cell viability; viability change, negative = cytotoxic: at 92.2 µM (top of the series);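 further: cells exposed to compound for 40 hours; 0% = DMSO alone and -100% = 100 µM tamoxifen; nearly all actives have a fitted effect of over 55% in size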
Outline: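 SH-SY5Y, 1500 cells/well, 5 hr pre-incubation 37 °C; cpd 40 hr 37 °C; CellTiter-Glo 20 min RT; luminescence (ATP) read. qHTS concentration-response, Hill fit → AC50. Tamoxifen, doxorubicin as positive controls.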

[2] = MultiTox-Fluor Cytotoxicity Assay - LYMP1-001 - Live Cells (AID 947);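 further: 0% = DMSO only and full inhibition = tetraoctylammonium bromide control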
[3] = Cell Viability - LYMP2-021 (AID 974);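 further: compound exposure lasts 24 hours at 37 °C; on the % scale 0 is the no-effect control and ±100 the full control effect; nearly all actives have a fitted effect of over 55% in size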
Outline: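 ATP luminescence (CellTiter-Glo, 30 min RT) after 24 h compound exposure at 37 C; 2500 human lymphoblastoid cells/well, 5 h settle beforehand. Cytotoxicity = concentration-dependent ATP drop, AC50 by Hill fit.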

[4] = target: Glucocorticoid receptor (Homo sapiens) (UniProt P04150); assay: qHTS assay for small molecule antagonists of glucocorticoid receptor signaling (AID 588533; active means well fitted inhibition curve with a large enough effect in the signal ratio, with a control signal flat, not every such curve was filed as active; the % refers to the signal ratio;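 further: cells stimulated with 2 nM dexamethasone as agonist; on the % scale 0 is the no-effect control and ±100 the full control effect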)
Sequence of Glucocorticoid receptor (Homo sapiens) (P04150 whole entry, looked up): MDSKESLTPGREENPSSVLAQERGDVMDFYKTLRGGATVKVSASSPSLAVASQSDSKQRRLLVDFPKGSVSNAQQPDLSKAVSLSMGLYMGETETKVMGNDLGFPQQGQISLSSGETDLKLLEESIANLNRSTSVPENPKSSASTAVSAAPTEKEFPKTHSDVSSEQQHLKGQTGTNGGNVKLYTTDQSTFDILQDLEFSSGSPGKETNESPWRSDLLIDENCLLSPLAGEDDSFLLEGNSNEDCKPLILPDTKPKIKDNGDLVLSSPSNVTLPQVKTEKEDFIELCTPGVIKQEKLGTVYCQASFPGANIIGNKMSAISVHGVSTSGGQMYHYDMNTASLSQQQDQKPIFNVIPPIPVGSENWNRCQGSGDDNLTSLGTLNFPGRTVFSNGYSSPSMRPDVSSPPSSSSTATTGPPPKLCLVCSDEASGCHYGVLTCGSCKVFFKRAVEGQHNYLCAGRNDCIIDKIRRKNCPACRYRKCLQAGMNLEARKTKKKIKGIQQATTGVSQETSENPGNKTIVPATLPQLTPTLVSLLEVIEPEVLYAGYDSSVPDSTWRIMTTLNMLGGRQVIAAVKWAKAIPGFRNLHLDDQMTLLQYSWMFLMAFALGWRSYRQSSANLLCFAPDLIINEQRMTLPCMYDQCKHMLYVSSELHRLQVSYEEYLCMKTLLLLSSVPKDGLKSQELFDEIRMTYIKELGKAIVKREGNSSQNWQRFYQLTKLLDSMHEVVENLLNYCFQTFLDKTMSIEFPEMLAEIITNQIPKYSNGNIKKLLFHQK
Outline: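 Antagonist-mode qHTS: compound titrations added to GRE-bla HeLa cells, then dexamethasone 2 nM final; 18 h, 37 C. CCF4 FRET fluorescence normalized to dexamethasone and DMSO; IC50 from Hill fit.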

[5] = target: Peroxisome proliferator-activated receptor delta (Homo sapiens) (UniProt Q03181); assay: qHTS assay for small molecule agonists of peroxisome proliferator-activated receptor delta signaling (AID 588534; calls by dose curve;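 further: 0% = DMSO basal wells and 100% = positive control agonist at 10 µM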)
Sequence of Peroxisome proliferator-activated receptor delta (Homo sapiens) (Q03181 whole entry, looked up): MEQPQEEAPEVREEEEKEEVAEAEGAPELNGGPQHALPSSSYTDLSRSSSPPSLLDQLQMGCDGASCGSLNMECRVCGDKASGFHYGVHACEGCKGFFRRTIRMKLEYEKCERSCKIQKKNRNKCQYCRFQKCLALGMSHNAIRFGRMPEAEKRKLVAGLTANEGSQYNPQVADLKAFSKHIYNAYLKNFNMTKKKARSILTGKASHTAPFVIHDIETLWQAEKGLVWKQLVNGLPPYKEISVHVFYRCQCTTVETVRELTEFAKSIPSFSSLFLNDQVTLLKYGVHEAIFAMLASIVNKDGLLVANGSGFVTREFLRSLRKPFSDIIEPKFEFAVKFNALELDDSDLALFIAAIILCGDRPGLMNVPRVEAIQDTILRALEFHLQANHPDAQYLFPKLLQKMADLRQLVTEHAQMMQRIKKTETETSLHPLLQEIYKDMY
Outline: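 Titration series tested in agonist mode on beta-lactamase reporter cells; 18 hrs at 37 C after a 5 hr pre-incubation. Readout: CCF4 fluorescence, 2 hrs RT. Hill equation gives EC50 and maximal response.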

[6] = qHTS assay for small molecule antagonists of peroxisome proliferator-activated receptor delta signaling (AID 588535; active means well fitted inhibition curve with a large enough effect in the signal ratio, with a control signal flat, not every such curve was filed as active; the % refers to the signal ratio;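 on max response: cells co-treated with a PPAR-delta agonist as stimulator during compound exposure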); conditions: HEK293T PPARd-UAS-bla, beta-lactamase FRET ratio, 18 h; 460 nm channel
Outline: (§1)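 Beta-lactamase reporter read-out (405 nm excitation, 460/530 nm emission) after CCF4 loading for 2 hrs at RT. HEK293T PPAR-delta-UAS-bla cells, 2% charcoal/dextran FBS, compounds for 18 hrs at 37 C. Hill fit gave IC50 and efficacy.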

[7] = target: Peroxisome proliferator-activated receptor delta (Homo sapiens) (UniProt Q03181); assay: as above
Outline: as §1

[8] = target: Voltage-gated inwardly rectifying potassium channel KCNH2 (Homo sapiens) (UniProt Q12809); assay: qHTS Assay for Small Molecule Inhibitors of the Human hERG Channel Activity (AID 588834);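 further: top concentration of the series differs between compounds; on the % scale 0 is the no-effect control and ±100 the full control effect; lower thallium flux fluorescence means stronger hERG block; nearly all actives have a fitted effect of over 50% in size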
Sequence of Voltage-gated inwardly rectifying potassium channel KCNH2 (Homo sapiens) (Q12809 whole entry, looked up): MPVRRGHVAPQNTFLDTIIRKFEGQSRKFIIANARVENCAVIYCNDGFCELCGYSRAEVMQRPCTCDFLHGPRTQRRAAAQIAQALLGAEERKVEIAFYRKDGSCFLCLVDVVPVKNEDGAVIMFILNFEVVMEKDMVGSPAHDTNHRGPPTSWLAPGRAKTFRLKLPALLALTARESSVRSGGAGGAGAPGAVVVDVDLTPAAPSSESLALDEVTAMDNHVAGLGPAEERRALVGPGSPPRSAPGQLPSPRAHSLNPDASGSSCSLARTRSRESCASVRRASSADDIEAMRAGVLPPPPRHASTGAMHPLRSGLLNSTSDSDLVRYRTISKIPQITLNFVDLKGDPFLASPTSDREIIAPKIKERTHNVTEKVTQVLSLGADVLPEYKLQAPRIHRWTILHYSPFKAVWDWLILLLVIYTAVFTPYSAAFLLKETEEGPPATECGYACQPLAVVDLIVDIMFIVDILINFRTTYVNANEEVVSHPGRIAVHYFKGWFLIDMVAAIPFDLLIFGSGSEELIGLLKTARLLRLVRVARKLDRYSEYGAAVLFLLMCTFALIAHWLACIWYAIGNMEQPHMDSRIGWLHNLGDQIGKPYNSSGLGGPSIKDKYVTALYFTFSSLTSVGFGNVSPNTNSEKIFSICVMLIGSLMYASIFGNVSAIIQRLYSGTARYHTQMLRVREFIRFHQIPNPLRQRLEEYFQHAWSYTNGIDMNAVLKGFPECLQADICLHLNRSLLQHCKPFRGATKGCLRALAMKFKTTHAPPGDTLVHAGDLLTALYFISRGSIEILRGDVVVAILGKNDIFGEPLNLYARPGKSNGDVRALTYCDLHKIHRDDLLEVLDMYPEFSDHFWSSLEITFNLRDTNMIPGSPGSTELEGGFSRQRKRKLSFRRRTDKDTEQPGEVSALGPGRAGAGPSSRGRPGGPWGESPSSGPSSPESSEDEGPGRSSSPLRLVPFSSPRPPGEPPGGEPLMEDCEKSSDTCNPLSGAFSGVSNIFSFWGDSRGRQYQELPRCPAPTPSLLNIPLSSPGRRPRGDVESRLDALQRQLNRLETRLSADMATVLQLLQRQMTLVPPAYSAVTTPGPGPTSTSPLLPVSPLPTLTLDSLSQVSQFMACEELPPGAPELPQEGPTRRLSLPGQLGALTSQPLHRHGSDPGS
Outline: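 Thallium-flux (FluxOR) read-out on FDSS: fluorescence read 10 s before and 2 min after stimulation buffer. hERG-BacMam-transduced U2OS cells, compound exposure about 10 min. AC50 by standard Hill equation.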

[9] = qHTS assay to identify small molecules that stimulate interleukin-8 (IL-8) secretion (AID 651758; active means well fitted activation curve with a large enough effect in the signal ratio; the % refers to the signal ratio; further: 0% is about no effect)
Outline: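 Compounds are added to THP-1 cells (2000 per well) and left 16 hrs at 37 C. A labeled anti-IL-8 antibody pair is then added, and IL-8 secretion is measured by time-resolved FRET after 1-3 hrs at room temperature.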

[10] = target: Estrogen receptor (Homo sapiens) (UniProt P03372); assay: qHTS assay for small molecule antagonists of estrogen receptor alpha signaling (AID 588513; active means well fitted curve in the direction sought with a large enough effect in the signal ratio, with a control signal flat, not every such curve was filed as active; the % refers to the signal ratio; further: on the % scale 0 is the no-effect control and ±100 the full control effect)
Sequence of Estrogen receptor (Homo sapiens) (P03372 whole entry, looked up): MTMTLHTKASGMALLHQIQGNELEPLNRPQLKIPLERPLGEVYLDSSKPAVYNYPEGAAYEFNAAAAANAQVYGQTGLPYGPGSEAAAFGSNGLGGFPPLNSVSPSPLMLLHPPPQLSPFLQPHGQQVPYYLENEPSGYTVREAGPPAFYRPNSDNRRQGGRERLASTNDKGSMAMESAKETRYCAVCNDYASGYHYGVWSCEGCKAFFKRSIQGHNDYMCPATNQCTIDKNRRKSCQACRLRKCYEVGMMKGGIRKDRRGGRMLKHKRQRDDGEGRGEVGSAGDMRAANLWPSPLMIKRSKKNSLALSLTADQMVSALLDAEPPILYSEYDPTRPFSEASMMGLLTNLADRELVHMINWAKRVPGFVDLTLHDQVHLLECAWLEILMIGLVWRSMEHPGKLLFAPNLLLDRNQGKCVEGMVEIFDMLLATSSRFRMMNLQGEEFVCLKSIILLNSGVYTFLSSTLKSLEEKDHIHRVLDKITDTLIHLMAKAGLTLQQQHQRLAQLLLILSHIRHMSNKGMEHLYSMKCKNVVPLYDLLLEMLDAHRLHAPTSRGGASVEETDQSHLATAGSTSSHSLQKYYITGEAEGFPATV
Outline: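 Beta-lactamase reporter, antagonist mode, HEK 293 GripTite cells; 0.5nM E2 stimulus, 18 h, 37 C; CCF4 dye 2 h RT; fluorescence. IC50 and efficacy from Hill fits, normalized to E2 and DMSO.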

[11] = target: Estrogen receptor (Homo sapiens) (UniProt P03372); assay: qHTS assay for small molecule agonists of estrogen receptor alpha signaling (AID 588514; calls by dose curve;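 further: 0% = vehicle only and 100% = reference agonist; nearly all actives have a fitted effect of over 70% in size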)
Outline: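 Read-out: CCF4 fluorescence from a beta-lactamase reporter in ER-alpha-UAS-bla HEK 293 cells after 18 hrs of compound exposure at 37 C. Normalized to 20 nM 17-beta-estradiol (100%) and DMSO (0%).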

[12] = target: Peroxisome proliferator-activated receptor gamma (Homo sapiens) (UniProt P37231); assay: qHTS assay for small molecule antagonists of peroxisome proliferator-activated receptor gamma signaling (AID 588537; active means well fitted inhibition curve with a large enough effect in the signal ratio, with a control signal flat, not every such curve was filed as active; the % refers to the signal ratio;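 further: reporter cells co-stimulated with 50 nM rosiglitazone agonist during compound treatment; % of control where 0% means no effect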)
Sequence of Peroxisome proliferator-activated receptor gamma (Homo sapiens) (P37231 whole entry, looked up): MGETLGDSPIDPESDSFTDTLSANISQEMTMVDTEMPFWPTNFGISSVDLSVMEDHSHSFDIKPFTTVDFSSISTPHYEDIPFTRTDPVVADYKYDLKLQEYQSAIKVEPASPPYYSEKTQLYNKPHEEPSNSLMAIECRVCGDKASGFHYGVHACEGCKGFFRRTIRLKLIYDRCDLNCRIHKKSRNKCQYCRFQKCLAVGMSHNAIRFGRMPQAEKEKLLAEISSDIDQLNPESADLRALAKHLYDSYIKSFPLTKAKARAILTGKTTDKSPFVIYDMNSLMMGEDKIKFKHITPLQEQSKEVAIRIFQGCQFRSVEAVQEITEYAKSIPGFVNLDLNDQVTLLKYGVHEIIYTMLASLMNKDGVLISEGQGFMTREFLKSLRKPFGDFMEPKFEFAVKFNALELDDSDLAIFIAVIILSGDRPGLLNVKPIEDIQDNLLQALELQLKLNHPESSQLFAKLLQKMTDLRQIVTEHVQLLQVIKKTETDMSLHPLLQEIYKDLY
Outline: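 Read-out: CCF4 fluorescence (ex 405, em 460/530 nm) after 2 h at RT. Cells were HEK293 carrying a UAS-bla reporter and treated 16 h at 37 C with compound plus rosiglitazone (50 nM final). Normalized to rosiglitazone and DMSO.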

[13] = qHTS assay for small molecule agonists of the antioxidant response element (ARE) signaling pathway (AID 651741; active means well fitted activation curve with a large enough effect in the signal ratio; the % refers to the signal ratio; further: potency means the concentration at half of the fitted maximal effect; on activation: % of control where 0% means no effect)
Outline: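 HepG2 ARE-bla reporter cells, 2,000/well; 5 h settle at 37 C/5% CO2; compound pin transfer (23 nL, DMSO); 16 h at 37 C; LiveBLAzer B/G FRET substrate, 2 h RT; fluorescence intensity read.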

[14] = Cellular Toxicity (caspase-3) Mesangial (AID 660);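 further: combined caspase 3 and 7 activity read by Caspase-Glo luminescence; cells exposed to compound for 16 h before the caspase read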
Outline: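 Luminescent Caspase-Glo 3/7 readout (aminoluciferin substrate cleavage, 20 min RT) after 16 h compound exposure at 37 °C of normal human mesangial cells. Signal increase normalized between DMSO basal and 100 uM tamoxifen; Hill-equation AC50.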

[15] = target: Bile acid receptor (Homo sapiens) (UniProt Q96RI1); assay: qHTS assay for small molecule antagonists of farnesoid X receptor signaling (AID 588526; calls by dose curve; further: on the % scale 0 is the no-effect control and ±100 the full control effect)
Sequence of Bile acid receptor (Homo sapiens) (Q96RI1 whole entry, looked up): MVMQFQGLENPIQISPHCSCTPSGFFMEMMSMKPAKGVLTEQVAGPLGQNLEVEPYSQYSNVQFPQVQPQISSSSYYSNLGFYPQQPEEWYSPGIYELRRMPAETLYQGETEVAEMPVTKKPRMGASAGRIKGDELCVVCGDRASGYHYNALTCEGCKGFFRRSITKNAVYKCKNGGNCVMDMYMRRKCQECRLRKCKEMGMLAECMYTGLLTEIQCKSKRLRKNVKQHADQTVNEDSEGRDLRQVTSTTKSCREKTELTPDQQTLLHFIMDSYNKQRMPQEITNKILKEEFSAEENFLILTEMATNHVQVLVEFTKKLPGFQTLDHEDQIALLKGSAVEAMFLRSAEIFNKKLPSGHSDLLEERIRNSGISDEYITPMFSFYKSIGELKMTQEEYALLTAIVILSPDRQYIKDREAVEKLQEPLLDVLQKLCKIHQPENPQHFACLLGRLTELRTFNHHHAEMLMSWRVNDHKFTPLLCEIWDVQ
Outline: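 Antagonist mode: titrated compounds tested against chenodeoxycholic acid stimulation (normalized to 50 uM CDCA and DMSO) in GeneBLAzer HEK293T cells for 16 h. Beta-lactamase read by CCF4 fluorescence; IC50 from Hill fits.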

[16] = qHTS assay for small molecule activators of the p53 signaling pathway (AID 651743; active means well fitted activation curve with a large enough effect in the signal ratio, not every such curve was filed as active; the % refers to the signal ratio; further: % of control where 0% means no effect); conditions: HCT-116 p53RE-bla, beta-lactamase FRET ratio, 16 h; activation: stronger effect = higher value
Outline: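 Reporter: beta-lactamase driven by p53 response elements, stably integrated in HCT-116 cells. Cells seeded at 4,000/well, 5 h preincubation, compound (DMSO) 16 h at 37 C; B/G FRET substrate 2 h RT; fluorescence intensity read.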

[17] = target: Cytochrome P450 3A4 (Homo sapiens) (UniProt P08684); assay: qHTS Assay for Activators of Cytochrome P450 3A4 (AID 885); further: nearly all actives have a fitted effect of over 65% in size
Sequence of Cytochrome P450 3A4 (Homo sapiens) (P08684 whole entry, looked up): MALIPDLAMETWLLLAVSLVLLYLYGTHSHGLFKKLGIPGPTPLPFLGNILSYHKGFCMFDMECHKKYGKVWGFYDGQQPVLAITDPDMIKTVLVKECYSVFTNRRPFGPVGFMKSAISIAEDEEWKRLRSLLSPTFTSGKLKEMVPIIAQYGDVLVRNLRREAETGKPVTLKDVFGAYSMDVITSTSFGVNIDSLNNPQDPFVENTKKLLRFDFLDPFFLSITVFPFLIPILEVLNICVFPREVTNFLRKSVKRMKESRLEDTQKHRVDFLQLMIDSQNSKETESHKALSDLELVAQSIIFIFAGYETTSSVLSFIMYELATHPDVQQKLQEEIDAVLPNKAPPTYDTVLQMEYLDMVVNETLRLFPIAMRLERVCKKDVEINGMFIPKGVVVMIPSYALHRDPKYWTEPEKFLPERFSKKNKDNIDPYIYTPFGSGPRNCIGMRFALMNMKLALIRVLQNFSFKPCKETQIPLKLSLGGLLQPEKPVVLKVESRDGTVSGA
Outline: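 Luminescent readout of luciferin formed from 25 uM Luciferin-PPXE (KM level) by 20 nM CYP3A4 in 200 mM KPO4, with 60 min NADPH-driven reaction at room temperature after 10 min compound exposure. Ketoconazole (57 uM) defined 100% inhibition.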

Clc1cccc(Cl)c1
inactive: Potency [1] | outcome [2] | Potency [3] | outcome [4] | outcome [5] | outcome [7] | Potency [8] | Potency [9]
20.6%: max response [6]

Clc1ccccc1
inactive: Potency [1] | outcome [2] | Potency [10] | Potency [11] | outcome [4] | outcome [5] | outcome [7] | Potency [12] | Potency [8]
-34.6%: max response [6]

ClCC(Cl)CCl
17.7%: max response [6]
inactive: outcome [2] | Potency [3] | outcome [4] | outcome [5] | Potency [8] | Potency [13]

C=CCCl
inactive: Potency [1] | outcome [14] | outcome [2] | Potency [10] | Potency [11] | outcome [4] | outcome [5] | Potency [12]

Oc1ccc(Cl)c(Cl)c1Cl
inactive: outcome [2] | Potency [3] | outcome [15] | outcome [4] | outcome [5] | Potency [12] | Potency [8] | activation [16] -0.769% | Potency [9]
active: Potency [13] 42.2 µM

CCBr
13.3%: max response [6]
inactive: Potency [1] | Potency [3] | Potency [10] | outcome [4] | Potency [13] | activation [16] 1.32%

CNC(=O)O/N=C/C(C)(C)S(C)=O (stereo unspecified)
inactive: outcome [14] | outcome [2] | Potency [3] | Potency [10] | outcome [15] | outcome [4] | outcome [7] | Potency [12] | Potency [8] | activation [16] -0.482% and 5.01% | Potency [9]
8.11% and 9.71%: max response [6]

CN(C)c1ccc(N(C)C)cc1
active: viability change, negative = cytotoxic [1] -98.2% | Potency [13] 42.2 µM
inactive: outcome [14] | outcome [2] | Potency [10] | outcome [15] | outcome [4] | Potency [12] | activation [16] 1.85%

ClCC(Br)CBr (stereo unspecified)
inactive: Potency [1] | outcome [2] | Potency [3] | Potency [10] | outcome [4] | Potency [8] | activation [16] -3.3%

CCOP(=S)(OCC)SCCSCC
-12.4% and 3.79%: max response [6]
inactive: Potency [1] | outcome [14] | outcome [2] | Potency [3] | outcome [4] | outcome [5] | outcome [7] | Potency [12] | Potency [13] | activation [16] -1.38% and -6.24%

Nc1cc(Cl)cc(Cl)c1
-13.8%: max response [6]
inactive: Potency [1] | outcome [14] | Potency [17] | outcome [2] | Potency [3] | outcome [15] | outcome [5] | outcome [7] | Potency [12] | activation [16] 1.82%
